According to PubChem BioAssay AID1159524 (National Center for Advancing Translational Sciences (NCATS), 2015):
The whole screen tested about 410,000 compounds, of which about 5,100 (1.2%) were called active. Inconclusive results (about 8%) are left out. The call rests on the fitted dose curve; tested in HEK293T cells. The entries come from a sample that favours actives as a whole. A call without a number means that no potency is given here.

Assay: High Throughput Screening for Foot and Mouth Disease Virus Antivirals; further: read-out not given here; nearly all actives have a fitted effect of over 45% in size
Settings: FMDV antiviral cell-based qHTS; series mostly up to 57.9 µM
Potency means the concentration at half of the fitted maximal effect.

Structure (SMILES)	Potency
COc1ccc(NC(C)=O)cc1NC(=O)CN1CCN(c2ccc(F)cc2)CC1	inactive
Cn1c(=O)c(-c2ccccc2)nc2cnc(N3CCNCC3)nc21	inactive
CCCS(=O)(=O)N1CCC(C(=O)NCCc2ccc(OC)c(OC)c2)CC1	inactive
O=C(Nc1cccc(F)c1)N1CC2(CCN(C(=O)c3csnn3)CC2)C1	inactive
NS(=O)(=O)c1ccc(NC(=O)COC(=O)C2(c3ccc(F)cc3)CCCC2)cc1	17.8 µM (active)
COc1cccc(CNC(=O)Cc2csc3nc(-c4ccccc4)cn23)c1	inactive
Cc1ccsc1C(=O)OCC(=O)c1cc(C)n(CC2CCCO2)c1C (stereo not drawn)	100 µM (active)
Cc1ccc(NC(=O)c2ccc(CN3CC(=O)N4CCCCC4C3=O)cc2)c(Cl)c1 (stereo not drawn)	inactive
COc1cccc(C(=O)Nc2ccc(-c3cc(C(F)(F)F)nn3-c3ccccc3)cc2)c1	12.6 µM (active)
O=C(O)C1CCN(c2ncnc3ccc(-c4ccccc4C(F)(F)F)cc23)CC1	inactive
CS(=O)(=O)N1CCC2(CC1)CN(Cc1cc(C(F)(F)F)cc(C(F)(F)F)c1)C2	inactive
COc1ccc(CCNC(=O)c2ccc3c(c2)nc(C)n3-c2ccc(Br)cc2)cc1OC	inactive
CCN1CCN(C(=O)CCN2C(=O)c3ccccc3C2=O)CC1	inactive
O=C(COc1ccccc1Cl)Nc1ccc2nc(SCC(=O)N3CCCC3)sc2c1	31.6 µM (active)
O=C(c1ccccc1Oc1ccccc1)N1CCN(c2ccc(F)cc2)CC1	inactive
COc1ccccc1-n1nnnc1S(=O)(=O)Cc1ccc(Cl)cc1	10 µM (active)
CC(C)C(N)C(=O)OCCOCn1cnc2c(=O)[nH]c(N)nc21 (stereo not drawn)	inactive
COc1ccc(CN2CCC3(CCC(CNC(=O)c4ccco4)O3)CC2)cc1OC (stereo not drawn)	inactive
OCC1CCCN(c2nc3cc4c(cc3cc2CNCc2cccs2)OCO4)C1 (stereo not drawn)	inactive
CC(=O)OC1CCC2(O)CC1(C)CCC1C2CC1(C)C (stereo not drawn)	inactive
COCCn1c(=O)c(-c2cc(F)cc(F)c2)nc2cnc(N3CCNCC3)nc21	inactive
O=C(NCCc1ccc(F)cc1)c1ccc(S(=O)(=O)N2CCCCC2)cc1	inactive
Cc1ccc(S(=O)(=O)N2CCCc3cc(NS(=O)(=O)c4cc(C)ccc4C)ccc32)cc1	inactive

Structure (SMILES)	Potency
COc1ccc(CCNC(=O)CCCCn2c(=O)c3ccccc3n(Cc3ccccc3)c2=O)cc1OC	inactive
O=C(Nc1cccc(F)c1)N1CC2(CCN(C(=O)c3cnccn3)CC2)C1	inactive
COc1ccc(CCNC(=O)C(=O)NCC(c2ccco2)S(=O)(=O)c2cccs2)cc1OC (stereo not drawn)	inactive
CCOC(=O)C1=C(c2ccccc2)NC(=O)NC1c1cc(OC)c(OC)cc1OC (stereo not drawn)	inactive
CC(=O)NC(c1ccccc1)c1nc(-c2ccccc2C)cs1 (stereo not drawn)	inactive
O=c1n(Cc2cccc(C(F)(F)F)c2)c2ccccc2c2nc(-c3ccccc3)nn12	inactive
CCNc1ncc2ncc(=O)n(CCc3ccccc3)c2n1	inactive
CN(Cc1ccco1)c1ncncc1-c1ccoc1	inactive
COCc1[nH]nc2c1C(C1C=CCCC1)C(C#N)=C(N)O2 (stereo not drawn)	31.6 µM (active)
CCOc1cccc(=NC2CCCCC2)c2c(C)[nH]c(C)c12	28.2 µM (active)
COc1ccc(-c2nc3cnc(OC)nc3n(Cc3ccc(F)cc3)c2=O)cc1	inactive
Nc1ncnc2c1ncn2C1CC(O)C(CO)O1 (stereo not drawn)	inactive
CCCCNC(=O)CN1C(=O)NC(Cc2ccccc2)(Cc2ccccc2)C1=O	inactive
COc1ccc(CNC(=O)c2ccc(NC(=O)N3CC4CCCN4c4ccccc43)cc2)cc1 (stereo not drawn)	inactive
COc1ccc(-n2c(=O)c(C)nc3cnc(N4CCOCC4)nc32)cc1	inactive
CC(C)(CNC(=O)Cc1ccc(Cl)cc1Cl)N1CCOCC1	inactive
CO[C@H]1C=CO[C@@]2(C)Oc3c(C)c(O)c4c(O)c(c(/C=N/N5CCN(C)CC5)c(O)c4c3C2=O)NC(=O)/C(C)=C\C=C[C@H](C)[C@H](O)[C@@H](C)[C@@H](O)[C@@H](C)[C@H](OC(C)=O)[C@@H]1C	inactive
Cc1ccc(NC(=O)CSc2nc3c([nH]c4ccccc43)c(=O)n2-c2ccccc2)c(C)c1	inactive
Cc1ccc(CCNC(=O)c2ccc3c(c2)nc2n3CCC(C)C2)cc1 (stereo not drawn)	inactive
Cc1nnc(NC(=O)CSc2nc3c([nH]c4ccccc43)c(=O)n2-c2cccc(Cl)c2)s1	inactive
Cc1ccc(NS(=O)(=O)c2ccc3c(c2)CC(=O)N3)cc1Cl	inactive
CCOc1ccc2nc(N3CCCN(CCCn4cccn4)CC3)nc(C)c2c1	inactive
COc1ccc(-n2nnc(-c3nsc(NC(=O)c4ccc(C)c(C)c4)n3)c2C)cc1Cl	inactive

Structure (SMILES)	Potency
O=C(OC12CC3CC(CC(C3)C1)C2)c1ccc(NCc2cc(O)ccc2O)cc1	12.6 µM (active)
COc1ccccc1/C=C/C(=O)OCC(=O)NC1CCCCCC1	inactive
Nc1nnc(SCC(=O)Nc2ccc3nc(SCC(=O)Nc4ccccc4)sc3c2)s1	20 µM (active)
Cc1ccc(S(=O)(=O)N2CCC(C(=O)Nc3cc(C)ccc3C)CC2)cc1	inactive
COc1cc(/C=C/c2ccc(/C=C/c3cc(OC)c(OC)c(OC)c3)cc2)cc(OC)c1OC	22.4 µM (active)
CC(=O)Nc1cccc(NC(=O)CSc2cn(CC(=O)N3CCCC3)c3ccccc23)c1	inactive
COc1ccc(-c2cc(-c3ccc(F)cc3)nc3c2COc2ccccc2-3)cc1	inactive
Cc1noc(C)c1-c1cc(NCc2cccnc2)ncn1	inactive
CCOC(=O)c1c(NC(=O)COC(=O)c2ccc(S(=O)(=O)C(F)F)cc2)sc(C(=O)N(C)C)c1C	inactive
OC(COc1ccc(CN2CCSCC2)cc1)CN1CCCCC1 (stereo not drawn)	inactive
COc1ccc(CNC(=O)CSCc2nc(-c3ccccc3F)oc2C)cc1	inactive
C[C@@H]1C[C@@H]2O[C@H]2/C=C\C=C\C(=O)Cc2c(Cl)c(O)cc(O)c2C(=O)O1	0.1 µM (active)
CNc1nc(-c2ccccc2OC)nc2ccccc12	inactive
O=C(CSc1nccn1Cc1ccc(F)cc1)NCc1ccccc1	inactive
COc1cccc(NC(=O)N2CCN(C(=O)c3nsc4ccccc34)CC2)c1	inactive
Cc1cnc(CNc2cc(-c3c(C)noc3C)ncn2)cn1	inactive
COc1ccccc1-c1cc(NCc2cccs2)ncn1	inactive
COc1ccc2c(c1)NC(=O)C2CC(=O)N1CCOc2c(cc(-c3cnc4ccccc4c3)cc2OC)C1 (stereo not drawn)	inactive
COCCn1c(=O)c(C)nc2cnc(N(C)C)nc21	inactive
CN(C(=O)CN1CCN(c2cc(-c3ccc(OCc4ccccc4)cc3)ncn2)CC1)c1ccccc1	25.1 µM (active)
CCS(=O)(=O)N1CCN(C(=O)c2cccs2)CC1	inactive
O=C(Nc1ccccc1)N1CCN(C2c3ccccc3-c3ccccc32)CC1	inactive
